These results are taken from PubChem BioAssay AID652054 (National Center for Advancing Translational Sciences (NCATS), 2013).

Among all 360,000 compounds or so, about 9,100 (2.5%) were called active. Inconclusive results (about 4%) are left out. Many of the other results were omitted from the sample, so actives are more common in it than they were. Values without a mark were called inactive. No stated cut-off is given here; in the data, active means max response below about -50%; inconclusive means no clear call, values can overlap the other calls; inactive means above that.
On the % scale 0 is the no-effect control and ±100 the full control effect.

The target of this test is D(3) dopamine receptor (Homo sapiens) (UniProt P35462). In words: qHTS of D3 Dopamine Receptor Antagonist: qHTS. The settings on record: D3R cells, DiscoveRx beta-arrestin luminescence, antagonist mode; stronger effect = lower value. Summed up: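 Cells expressing the human receptor were seeded at 1500 cells/well, incubated overnight at 37 degrees C in 5% CO2, then exposed to library compounds with dopamine controls for 90 minutes at 37 degrees C before luminescent detection.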
Chain of D(3) dopamine receptor (Homo sapiens) (P35462 whole entry, looked up): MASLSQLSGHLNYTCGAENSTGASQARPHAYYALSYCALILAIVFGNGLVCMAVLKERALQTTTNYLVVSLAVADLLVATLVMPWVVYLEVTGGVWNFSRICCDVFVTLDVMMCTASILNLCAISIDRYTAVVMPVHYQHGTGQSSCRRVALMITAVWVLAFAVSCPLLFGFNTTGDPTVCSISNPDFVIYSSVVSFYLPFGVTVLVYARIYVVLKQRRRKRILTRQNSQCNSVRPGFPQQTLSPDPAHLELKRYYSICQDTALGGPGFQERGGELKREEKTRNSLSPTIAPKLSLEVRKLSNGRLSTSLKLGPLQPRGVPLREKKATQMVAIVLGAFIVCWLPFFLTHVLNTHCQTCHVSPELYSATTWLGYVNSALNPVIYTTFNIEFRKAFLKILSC
In the case of `CCOc1ccc2[nH]c(=S)sc2c1`, the max response, negative = inhibition is -53% (active).
For the compound `O=C(NC1CCCCC1)C(c1cc2ccccc2o1)n1c(=O)c(-c2ccco2)nc2ccccc21` (configuration not stated), the max response, negative = inhibition is -5.65%.
`CCc1nc2c(OCCC3CCCCC3)cccn2c1N(C)C(=O)c1ccco1`: the max response, negative = inhibition was -17.4%.
The value for `Cc1cccc(NC(=O)COc2ccc(Br)cc2C)n1` was 2.17%; that for `CCOc1ccc(CCN2C(=O)C(=O)N([C@@H](CC(C)C)CN3CCC[C@H]3CN3C(=O)C(=O)NC[C@@H]3Cc3ccccc3)C[C@@H]2CC(C)C)cc1` was 2.39%.
In the case of `CC1(C(=O)Nc2cccnc2)Cc2c(-c3ccccc3)ccnc2O1` (configuration not stated), the max response, negative = inhibition was 25.1%.
As to `Cc1ccc(CN2CCN(Cc3cccc(C)n3)CC2CCO)cc1` (configuration not stated), the max response, negative = inhibition was -24.5%.
The value for `COCCN1CCN(C(=O)c2cc(COc3ccc(F)cc3Cl)on2)CC1` was -9.58%; that for `O=C(COc1ccccc1[N+](=O)[O-])NC1CC1` was 16.3%.
To `CC1(C)CC(=O)C2=C(C1)N=C1SCCC(=O)N1C2c1ccc(C(F)(F)F)cc1` (configuration not stated) belongs -94.4% (active); to `Cc1c(C(=O)Nc2ccccc2Cl)oc2ccc(S(=O)(=O)N3CCC4(CC3)OCCO4)cc12`, 22.3%.
As for `CCC(O)C1CCN(Cc2cn(-c3ccc(OC)cc3)nc2-c2cccc(F)c2)CC1` (configuration not stated), the max response, negative = inhibition is -73% (active).
To `COc1ccc(/C(C)=N\NC(=O)c2ccc(-c3ccccc3)cc2)c(F)c1` belongs -25.6%; to `Cc1ccc(-n2c(O)c(C=Nc3ccc(S(=O)(=O)Nc4ncccn4)cc3)c3ccccc3c2=O)cc1C`, 1.71%.
Take `Cc1cc(C)c(OCCN2CC(C)OC(C)C2)c(Br)c1` (configuration not stated): the max response, negative = inhibition is -21.2%.
On to `CC1(C(=O)NS(=O)(=O)c2ccccc2)CCN1C(=O)c1ccccc1` (configuration not stated), for which the max response, negative = inhibition is 10.2%.
Take `CC1(C(=O)Nc2ccc3c(c2)OCCO3)CCN1C(=O)Cc1cc(F)ccc1F` (configuration not stated): the max response, negative = inhibition was 26.4%.
With `Cc1cc(Cl)ccc1C(=O)C1CCCN(C(=O)c2ccc3c(c2)OCO3)C1` (configuration not stated), the max response, negative = inhibition was -7.01%.
With `Cc1cccc(S(=O)(=O)N(C)C[C@H]2OCc3cnnn3CCCC(=O)N([C@@H](C)CO)C[C@H]2C)c1`, the max response, negative = inhibition is 19.6%.
The value for `Cn1c(=O)c2cc(NC(=O)NCCc3cccs3)ccc2n1Cc1cccc(C(F)(F)F)c1` was 18.7%; that for `CCc1nc2c(OCc3ccccc3)cccn2c1N(C)C(=O)c1ccco1` was -0.512%.
`C[C@@H]1CN([C@@H](C)CO)C(=O)c2c(c3ccccc3n2C)-c2ccccc2CO[C@H]1CN(C)C(=O)C1CC1`: the max response, negative = inhibition was 5.32%.
The value for `O=C1NN(c2ccccc2)C(=O)/C1=C/c1ccc(-c2cccc(C(=O)O)c2)o1` was -54.9% (active); that for `CCc1nnc(NC(=O)CCC(=O)NCc2ccccc2OC)s1` was 14.9%.
The value for `COc1cccc(C2=CC(=O)C[C@H](c3ccc(F)cc3)C2)c1OC` was -8.44%.
Regarding `COc1ccc(-c2cc(NC=O)c3ncc(-c4cc(OC)c(OC)c(OC)c4)n3c2)c(OC)c1`, the max response, negative = inhibition was 36.6%.
Turning to `CC(=O)c1ccc(NC(=O)Nc2ccc([N+](=O)[O-])cc2C)cc1`, the max response, negative = inhibition is -18.2%.
As to `CCN(CC)CCN(C)C(c1ccnc2ccccc12)c1nnnn1-c1ccc2c(c1)OCCO2` (configuration not stated), the max response, negative = inhibition was 0%.
To `CC(C)Oc1cc(F)ccc1-c1cc(C(=O)Nc2cccc(Cl)c2)[nH]n1` belongs 0%; to `Cc1ccc(C(=O)C[n+]2cc(-c3ccccc3)n3c2CCCCC3)cc1`, -4.64%.
To `COc1ccc(NC(=O)Nc2cccc3cccnc23)cc1` belongs -66.6% (active); to `Cc1ccc2c(c1)C1CN(C)CCC1N2C(=S)Nc1ccc(OC(F)F)cc1` (configuration not stated), -6.37%; to `Cc1nc(C(F)(F)F)ccc1C(=O)N1CCC1(C)C(=O)NS(=O)(=O)c1ccccc1` (configuration not stated), 25.3%.
The value for `CC(=O)Nc1ccc(N2C(=O)C3C4CC(=O)C(c5ccccc54)C3C2=O)cc1` (configuration not stated) was -60% (active); that for `CC(C)(COC(=O)Nc1ccccc1)COC(=O)Nc1ccccc1` was -25.8%.
As to `O=C(CC1NCCNC1=O)Nc1ccc(Oc2ccccc2)cc1` (configuration not stated), the max response, negative = inhibition is 24.3%.
On to `O=C(CN1CCN(S(=O)(=O)c2ccc(F)cc2)CC1)Nc1ccccc1F`, for which the max response, negative = inhibition is 0%.
The value for `CCc1nc2c(OCc3ccc(C(=O)OC)cc3)cccn2c1N(C)C(=O)C(C)C` was -12.4%; that for `Cc1ccccc1C#CC1=CC(=O)CC(C)(C)C1` was -9.95%.
With `Nc1cc(=O)c2[nH]cnc2[nH]1`, the max response, negative = inhibition was 15.5%.
The value for `CSCCC(C(=O)NC(C)(C)C)n1c(-c2ccccc2)nc2ccccc21` (configuration not stated) was -15.5%.
The value for `CCC(C)CN1C(=O)CN(S(C)(=O)=O)CC1(C)C(=O)Nc1ccc2c(c1)OCCO2` (configuration not stated) was 15.4%; that for `Cc1ccc2c(c1)C1CN(C)CCC1N2S(=O)(=O)c1cccc(F)c1` (configuration not stated) was -54.7% (active).
With `O=C1OCCOC2CCCc3oc(-c4ccccc4)c1c32` (configuration not stated), the max response, negative = inhibition was -1.49%.
As for `COc1ccc(NC(=O)N2CCC(Cc3ccccc3)CC2)cc1`, the max response, negative = inhibition was -18%.
To `C#CCOCCOCCOCCNc1nc(N2CCN(C(=O)Cn3cc(CCO)nn3)CC2)nc(N2CCN(C(=O)[C@H](CCCCN)n3cc(CCCC)nn3)CC2)n1` belongs 15.4%; to `OC(c1ccc(Cl)cc1)c1ncc(-c2ccc(Cl)cc2)[nH]1` (configuration not stated), 21.5%.
For `COCOCCn1cc(CN2CCS(=O)(=O)N(Cc3ccc(-c4ccccc4)cc3)C(CC(C)C)C2=O)nn1` (configuration not stated), the max response, negative = inhibition was 13%.
The value for `CCCn1c(N)c(C(=O)CSc2nnc(Cc3cccs3)n2C2CC2)c(=O)[nH]c1=O` was 31%.
To `c1ccc(CCC2=NCCn3cccc32)cc1` belongs -55.5% (active).
On to `COc1ccc(C(CNC(=O)c2cc(S(=O)(=O)Nc3cccc(C)c3)ccc2C)N2CCCC2)cc1` (configuration not stated), for which the max response, negative = inhibition was -25.7%.
For the compound `CCCCN(C=O)c1c(CC)nc2c(OCCC3CCCCC3)cccn12`, the max response, negative = inhibition is -10.7%.
For `CNc1cc(-c2c(OC)cccc2OC)ncn1`, the max response, negative = inhibition was -17.3%.
`OCCC1CN(Cc2cccc(OC3CCCC3)c2)CCN1Cc1ccsc1` (configuration not stated): the max response, negative = inhibition is -81.9% (active).
Take `Cc1ccc(S(=O)(=O)N(C)C)cc1NC(=O)/C=C/c1cccs1`: the max response, negative = inhibition is -18.2%.
To `CCCCN1CC(N2CCN(Cc3cccc(C)c3)CC2)CS1(=O)=O` (configuration not stated) belongs 0.736%; to `O=c1[nH][nH]c2c1[C@H](c1ccc(Cl)cc1)O[C@H](CCc1ccccc1)C2`, -23.3%; to `COc1ccc(NC(=O)c2sc(=O)n(Cc3ccc(S(=O)(=O)N(C)C)cc3)c2C)cc1`, 14.5%.
Turning to `O=C(CCN1CCc2ccccc2C(O)(c2ccccc2)C1)c1ccc2c(c1)OCCO2` (configuration not stated), the max response, negative = inhibition was -73.7% (active).
In the case of `O=C(N/N=C/c1ccc(O)cc1)/C(=C/c1ccc([N+](=O)[O-])cc1)NC(=O)c1ccccc1`, the max response, negative = inhibition was -52.3% (active).
To `O=C(NC1CCN(Cc2ccccc2)CC1)c1ccccc1F` belongs -72.3% (active); to `CN1CCN(C2Cc3ccc(Cl)cc3Sc3ccc(F)cc32)CC1` (configuration not stated), -88% (active).
The value for `CC(C)(C)C(=O)NNC(=O)c1ccc(Oc2cc(Cl)cc(Cl)c2)o1` was 19.5%; that for `CCCCc1nc2ccc(F)cc2cc1C` was 20.6%.
To `CCc1ccc([C@@H]2CC(=O)[C@@H]3CN(S(=O)(=O)c4ccc(C)cc4)[C@H](c4ccc(Cl)cc4)C[C@@H]3N2S(=O)(=O)c2ccc(C)cc2)cc1` belongs 0%; to `CC[C@@]12C(=O)N(c3ccccc3)C(=O)N1[C@H](c1ccc(Br)cc1)[C@@H]1C(=O)N(C(C)(C)C)C(=O)[C@@H]12`, -54% (active).
Regarding `COc1ccc(C(C)(O)c2nc(-c3ccc(C)c(C)c3)cs2)cc1` (configuration not stated), the max response, negative = inhibition was -20.6%.
In the case of `N#Cc1ccc(C(C(=O)NCc2ccccc2)n2c(=O)c(-c3ccco3)nc3ccccc32)cc1` (configuration not stated), the max response, negative = inhibition is -4.27%.
In the case of `Cn1nccc1C(=O)N1CCCC(C(=O)c2ccc(Oc3ccccc3)cc2)C1` (configuration not stated), the max response, negative = inhibition is 22.9%.
To `Cc1ccc(C(=O)N[C@H](C(=O)N2CCN(c3ncccn3)CC2)C(C)C)cc1` belongs 0%; to `Cc1ccc(N=Cc2c(O)n(-c3nccs3)c(=O)c3ccccc23)c(C)c1`, 7.33%; to `S=c1[nH]nc(-c2ccc(Cl)cc2)n1CC1CCCO1` (configuration not stated), -72% (active).
To `COc1cccc(-c2sc3ccc(OC)cc3c2-c2ccc(OCCN3CCCCC3)cc2)c1` belongs -12.2%; to `COc1ccc(S(=O)(=O)Nc2ccc3cn[nH]c3c2)cc1[N+](=O)[O-]`, -18.8%; to `COc1ccc(NC(=O)C(=O)NCC(c2ccco2)N2CCc3ccccc3C2)cc1` (configuration not stated), 6.38%.
To `COc1cccc(CNc2nc3cc(-c4csc5ccccc45)sc3c(=O)n2C)c1` belongs 6.45%; to `CC1CN(c2nc(Nc3ccccc3)nc(N)c2[N+](=O)[O-])CC(C)O1` (configuration not stated), 14.2%; to `COc1ccc2c(c1OC)C(=O)OC2Nc1nc(-c2ccccc2)cs1` (configuration not stated), -73.2% (active).
For `COc1ccccc1/C=C/C=N/n1c(-c2ccc(Cl)cc2Cl)n[nH]c1=S`, the max response, negative = inhibition is 13.4%.
The value for `COc1cccc(C(O)Cc2nc3ccccc3n2C)c1OC` (configuration not stated) was 9.46%; that for `COc1ccccc1N1CCN(/N=C\C(Br)=C\c2ccccc2)CC1` was -13.9%; that for `CN(C)CCOC1c2ccccc2-c2ccccc21` was -17.2%.
The value for `Cc1ccc(CS(=O)(=O)c2ncc(Cl)c(C(=O)Nc3nnc(C)s3)n2)cc1` was -73.5% (active); that for `COc1cccc(S(=O)(=O)NCc2ccc(C(=O)NCc3ccccn3)cc2)c1` was 8.72%; that for `Cc1cc(C)c(C#N)c(SCC(=O)Nc2ccccc2)n1` was -13.9%.
The value for `O=C(NCc1cccnc1)c1cc(C2CCCN(C(=O)CCCc3ccccc3)C2)on1` (configuration not stated) was 33.8%; that for `COc1ccc(-n2cc(CN(C)Cc3n[nH]c(=O)[nH]3)c(-c3cccc(F)c3)n2)cc1` was 0.876%.
As to `CCCNC(=O)C1(C)CCN(C(=O)c2ccc(F)cc2Cl)C1` (configuration not stated), the max response, negative = inhibition is 1.43%.
To `COc1ccc2[nH]cc(CCN3C(=O)c4ccc(C(=O)O)cc4C3=O)c2c1` belongs 11.7%; to `Cn1c(=O)[nH]c(=O)c2c1nc(N1CCN(CCO)CC1)n2CCSc1nc2ccccc2s1`, -66.2% (active).
With `CCOC1=C2CN(S(=O)(=O)c3ccc(C)cc3)[C@H](c3cccs3)C[C@H]2[C@H]2C(=O)N(c3ccccc3)C(=O)[C@H]2C1`, the max response, negative = inhibition was -26.5%.
With `CN1OC[C@@H]2CN(C(=O)C(C)(C)C)[C@H](c3ccc(-n4ccnc4)cc3)C[C@@H]21`, the max response, negative = inhibition is 22.8%.
As for `C/C(=N\NS(=O)(=O)c1cccc([N+](=O)[O-])c1)c1cc2ccccc2o1`, the max response, negative = inhibition was -65.1% (active).
In the case of `Cc1cccc(NC(=S)NCCN(C2CCCCC2)C2CCCC2)c1`, the max response, negative = inhibition is -65.7% (active).
The value for `O=C(NCc1cccnc1)c1cc(C2CCCN(C(=O)C3CCCCC3)C2)on1` (configuration not stated) was 6.18%.
As for `CN1CCN(CCC(=O)N/N=C/C=C2\N(C)c3ccccc3C2(C)C)CC1`, the max response, negative = inhibition was -23.3%.
To `O=C(NCc1ccco1)C1(c2ccc(Cl)cc2)CCCC1` belongs -5.37%; to `CC(C)C1C(=O)N(Cc2cn(CCC3OCCO3)nn2)CCS(=O)(=O)N1Cc1ccc(-c2ccccc2C(F)(F)F)cc1` (configuration not stated), -3.14%; to `COc1ccc(S(=O)(=O)NC(=O)C2(C)CCN2C(=O)COc2ccc(Cl)cc2)cc1` (configuration not stated), -5.73%.
Turning to `Cc1ccc(S(=O)(=O)N(CCCN(C)C)Cc2ccc3c(c2)OCO3)cc1`, the max response, negative = inhibition was -51.8% (active).
The value for `O=[N+]([O-])c1ccc(N2CCN(c3ccc(F)cc3)CC2)cn1` was 1.91%; that for `Cc1ccc(-c2c(N)nc3ncccn23)cc1` was 1.01%.
